# Data from PubChem BioAssay (NCATS).
# Inconclusive results are not listed. A call without a number means that no potency is given here. The source made the active and inactive calls. Unless noted, calls follow the shape of the dose curve; as a rule, active = well fitted curve in the direction sought with a large enough effect; inconclusive = small, poorly fitted or top-dose-only effect, or another doubt; inactive = no such curve, though single readings can be large; an effect the other way counts as inactive or inconclusive.
# Assays:
# [1] = Confirmatory screen NINDS Rhodamine qHTS for Zika virus inhibitors (AID 1347161); also: potency is read from the fitted curve at half-maximal effect; nearly all actives have a fitted effect of over 60% in size
# Procedure, shortened: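 Enzyme (25 nM, linked NS2B-NS3) was preincubated 15 min with compound in 10 mM Tris-HCl pH 8.0, 0.01% Tween 20. Rhodamine110 substrate (1.5 microM) was then added and fluorescence read at start and after 15 min.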
# [2] = Tertiary RLuc qRT-PCR qHTS assay for Zika virus inhibitors (AID 1347169); also: potency is read from the fitted curve at half-maximal effect; nearly all actives have a fitted effect of over 55% in size
# Procedure, shortened: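 Inhibition of ZIKV-RLuc replication in Vero cells, read as Renilla luminescence 1-1.5 hrs after live-cell substrate addition, following 48-72 hrs infection at MOI 1-2 in presence of compound.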
# [3] = biological target: Catechol O-methyltransferase (Homo sapiens) (UniProt P21964); assay: Confirmatory Screen for Target Class Profiling of Small Molecule Inhibitors of Methyltransferases (AID 1745852; calls by dose curve); settings: MTase-Glo luminescence, SAH detection, recombinant enzyme; measured here: COMT max response; stronger effect = lower value
# Catechol O-methyltransferase (Homo sapiens), sequence (P21964 whole entry, looked up): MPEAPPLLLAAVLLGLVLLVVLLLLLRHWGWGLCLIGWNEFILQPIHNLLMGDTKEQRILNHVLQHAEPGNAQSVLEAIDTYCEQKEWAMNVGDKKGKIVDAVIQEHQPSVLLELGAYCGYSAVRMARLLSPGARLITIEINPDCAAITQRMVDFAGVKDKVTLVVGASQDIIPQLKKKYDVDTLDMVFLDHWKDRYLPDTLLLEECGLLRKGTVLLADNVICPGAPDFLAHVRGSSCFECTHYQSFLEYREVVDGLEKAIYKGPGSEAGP
# [4] = biological target: Guanidinoacetate N-methyltransferase (Homo sapiens) (UniProt Q14353); assay: as above; settings: activity change, negative = inhibition: at 57.3 µM (top of the series) unless noted
# [5] = biological target: Nicotinamide N-methyltransferase (Homo sapiens) (UniProt P40261); assay: as above; settings: MTase-Glo luminescence, SAH detection, recombinant enzyme; measured here: NNMT max response; stronger effect = lower value
# Nicotinamide N-methyltransferase (Homo sapiens), sequence (P40261 whole entry, looked up): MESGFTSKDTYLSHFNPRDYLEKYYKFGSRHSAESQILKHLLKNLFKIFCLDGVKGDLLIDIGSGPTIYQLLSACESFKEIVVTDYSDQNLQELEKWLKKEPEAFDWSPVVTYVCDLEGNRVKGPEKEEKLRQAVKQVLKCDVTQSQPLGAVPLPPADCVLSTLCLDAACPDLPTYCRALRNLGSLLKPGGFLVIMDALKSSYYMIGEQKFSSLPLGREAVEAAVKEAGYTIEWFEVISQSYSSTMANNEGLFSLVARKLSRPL
# [6] = biological target: Phenylethanolamine N-methyltransferase (Homo sapiens) (UniProt P11086); assay: as above; settings: MTase-Glo luminescence, SAH detection, recombinant enzyme; measured here: PNMT max response; stronger effect = lower value
# Phenylethanolamine N-methyltransferase (Homo sapiens), sequence (P11086 whole entry, looked up): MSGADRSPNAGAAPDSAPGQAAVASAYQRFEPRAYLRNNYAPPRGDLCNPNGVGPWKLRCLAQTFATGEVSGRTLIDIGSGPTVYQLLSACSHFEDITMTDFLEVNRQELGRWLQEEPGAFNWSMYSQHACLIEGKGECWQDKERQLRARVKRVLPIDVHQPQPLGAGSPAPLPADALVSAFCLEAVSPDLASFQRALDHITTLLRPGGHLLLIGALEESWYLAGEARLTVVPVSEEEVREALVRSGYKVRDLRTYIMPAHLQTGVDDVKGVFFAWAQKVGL
# [7] = Primary redox qHTS assay for identification of artifact compounds. (AID 1845223)
# Procedure, shortened: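 Amplex Red (25 uM) and HRP (250 mU/mL) in HBSS, with compounds for 15 min, then 250 uM DTT for 30 min, room temperature, dark. Fluorescence 525/598 nm read; normalized to DMSO and 10 uM DA3003; Hill fit.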
# [8] = test system: CAOV3; assay: Primary qHTS to identify gynecologic anti-cancer compounds using libraries of approved drugs and bioactive compounds (AID 1345084); settings: Gynecologic cancer cell panel viability, ATPlite luminescence, 48 h; series mostly up to 57.5 µM; also: nearly all actives have a fitted effect of over 55% in size; also: potency is read from the fitted curve at half-maximal effect
# Procedure, shortened: (§1)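 48 h compound exposure at 37 C, 5% CO2; five-point qHTS. ATPlite luminescence readout of cell ATP.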
# [9] = test system: SKOV3; assay: as above; settings: Gynecologic cancer cell panel viability, ATPlite luminescence, 48 h; series mostly up to 57.5 µM
# Procedure, shortened: as §1
# [10] = test system: NIH3T3; assay: Cytotoxic Profiling of Annotated Libraries Using Quantitative High-Throughput Screening (AID 1296008); settings: Five cell lines viability, CellTiter-Glo ATP luminescence, 48-72 h; max response: stronger effect = lower value; also: nearly all actives have a fitted effect of over 60% in size; also: potency is read from the fitted curve at half-maximal effect
# Procedure, shortened: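 Compounds were pin-transferred onto cells and incubated 48 or 72 hr at 37 degree Celsius, 95% humidity. CellTiter-Glo was added, plates sat 10 min at room temperature, then ATP-coupled luminescence was imaged as the viability read-out.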
# [11] = qHTS to identify inhibitors of the type 1 interferon - major histocompatibility complex class I in skeletal muscle: primary screen against the NCATS Mechanism Interrogation Plate v5.0 (MIPE) Libary (AID 1347411); also: nearly all actives have a fitted effect of over 65% in size; also: potency is read from the fitted curve at half-maximal effect
# Procedure, shortened: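 Immortalized human C25cl48 myoblasts with HiBit knocked into endogenous HLA-B*08:01 were stimulated with 4.0 ng/ml IFN-beta and exposed to compounds (11-point 1:3 titration, top 46 uM final) for 24 hrs at 37 C; HiBiT lytic luminescence measured.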
# [12] = biological target: N-terminal Xaa-Pro-Lys N-methyltransferase 1 (Homo sapiens) (UniProt Q9BV86); assay: Confirmatory qHTS for Inhibitors of N-terminal methyltransferase 1 (NTMT1): MTaseGlo Assay (AID 1645874);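 also: luminescence from SAH made as NTMT1 methylates SPKRIA peptide using SAM; nearly all actives have a fitted effect of over 65% in size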
# N-terminal Xaa-Pro-Lys N-methyltransferase 1 (Homo sapiens), sequence (Q9BV86 whole entry, looked up): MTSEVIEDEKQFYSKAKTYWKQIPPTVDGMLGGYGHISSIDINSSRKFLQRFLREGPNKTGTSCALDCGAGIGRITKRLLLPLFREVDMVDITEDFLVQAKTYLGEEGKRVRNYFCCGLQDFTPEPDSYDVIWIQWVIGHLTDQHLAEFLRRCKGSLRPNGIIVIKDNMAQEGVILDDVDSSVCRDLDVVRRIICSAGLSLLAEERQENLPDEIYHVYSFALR
# Procedure, shortened: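 Preincubation of NTMT1 (125 nM) plus SAM (100 uM) with test compounds lasted 15 min; methylation of 1 uM SPKRIA then proceeded 30 min in the dark at room temperature. Luciferase signal reported SAH produced.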
# [13] = qHTS drug screen for cell cycle checkpoint inhibitors in PARPi-resistant BRCA-mutant ovarian cancer cell lines. (AID 1963452; calls by dose curve); settings: PEO1/OlaR viability, CellTiter-Glo luminescence, 96 h, stronger effect = lower value
# Procedure, shortened: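 PEO1, PEO4 and PEO1/OlaR ovarian cancer cells, 600 per well, exposed 96 h at 37C to a dilution series. Viability read by CellTiter-Glo luminescence, normalized to DMSO and empty wells; activity summarized as Z-AUC.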
# [14] = test system: Zika virus NS2B-NS3 protease (linked construct); assay: Confirmatory screen NINDS AMC qHTS for Zika virus inhibitors (AID 1347152); also: potency is read from the fitted curve at half-maximal effect; nearly all actives have a fitted effect of over 70% in size
# Procedure, shortened: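 Concentration-response confirmation used the NINDS linked protease (NS2B hydrophilic domain joined to NS3 protease domain), 1 nM, with a 15-min compound preincubation. Substrate, Nle-KRR-AMC at 10 microM, was read by UV fluorescence before and after 15 min.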
# [15] = biological target: Cytochrome P450 2C9 (Homo sapiens) (UniProt P11712); assay: Cytochrome P450 family 2 subfamily C member 9 (CYP2C9) small molecule antagonists: luciferase biochemical (cell-free) qHTS assay (AID 1645842; active = well fitted curve in the direction sought with a large enough effect in the repeat runs; an effect the other way counts as inactive or inconclusive; also: nearly all actives have a fitted effect of over 55% in size; also: potency is read from the fitted curve at half-maximal effect)
# Cytochrome P450 2C9 (Homo sapiens), sequence (P11712 whole entry, looked up): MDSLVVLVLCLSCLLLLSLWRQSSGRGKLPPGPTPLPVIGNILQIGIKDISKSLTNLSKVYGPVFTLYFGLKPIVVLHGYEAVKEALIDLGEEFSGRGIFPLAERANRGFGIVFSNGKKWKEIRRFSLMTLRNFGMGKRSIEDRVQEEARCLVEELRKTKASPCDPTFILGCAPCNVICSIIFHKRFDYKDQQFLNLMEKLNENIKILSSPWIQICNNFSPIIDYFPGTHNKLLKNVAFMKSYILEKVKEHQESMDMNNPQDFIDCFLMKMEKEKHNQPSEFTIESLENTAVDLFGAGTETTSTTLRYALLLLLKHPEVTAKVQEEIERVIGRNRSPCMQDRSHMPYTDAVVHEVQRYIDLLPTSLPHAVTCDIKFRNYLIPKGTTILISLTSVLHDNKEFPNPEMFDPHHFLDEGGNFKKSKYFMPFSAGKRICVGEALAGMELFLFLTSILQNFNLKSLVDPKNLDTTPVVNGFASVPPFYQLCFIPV
# Procedure, shortened: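 Luminescence, after 20 min with luciferin detection reagent, reflected CYP2C9 turnover during a 1 h NADPH-driven reaction at 37C. Enzyme-substrate mix contained 0.4% bovine serum albumin and was preincubated with compound 10 min at room temperature.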
# [16] = P-glycoprotein substrates identified in KB-8-5-11 adenocarcinoma cell line, qHTS therapeutic library screen (AID 1346987); also: nearly all actives have a fitted effect of over 65% in size; also: potency is read from the fitted curve at half-maximal effect
# Procedure, shortened: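 KB-8-5-11: colchicine-selected sub-line of KB-3-1 over-expressing P-gp; assay medium lacked colchicine. 72 h drug exposure at 37 degree C, CellTiter-Glo.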
# [17] = qHTS assay to identify inhibitors of the type 1 interferon - major histocompatibility complex class I in skeletal muscle: Counter screen cell viability and HiBit confirmation (AID 1347412); settings: iHSKM muscle cells + IFN-b, HiBiT or CellTiter-Glo, 24 h; also: potency is read from the fitted curve at half-maximal effect; nearly all actives have a fitted effect of over 60% in size
# Procedure, shortened: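 Human myoblast knock-in line, 4.0 ng/ml IFN-beta stimulation, 24 h compound treatment. Endpoints: HiBiT lytic luminescence (HLA-B level) and CellTiter Glo (ATP). Dosing 12 concentrations, 3-fold steps, 46 uM highest final.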
# [18] = biological target: Cytochrome P450 2D6 (Homo sapiens) (UniProt P10635); assay: Cytochrome P450 family 2 subfamily D member 6 (CYP2D6) small molecule antagonists: luciferase biochemical (cell-free) qHTS assay (AID 1645840; active = well fitted curve in the direction sought with a large enough effect in the repeat runs; an effect the other way counts as inactive or inconclusive; also: potency is read from the fitted curve at half-maximal effect; nearly all actives have a fitted effect of over 55% in size)
# Cytochrome P450 2D6 (Homo sapiens), sequence (P10635 whole entry, looked up): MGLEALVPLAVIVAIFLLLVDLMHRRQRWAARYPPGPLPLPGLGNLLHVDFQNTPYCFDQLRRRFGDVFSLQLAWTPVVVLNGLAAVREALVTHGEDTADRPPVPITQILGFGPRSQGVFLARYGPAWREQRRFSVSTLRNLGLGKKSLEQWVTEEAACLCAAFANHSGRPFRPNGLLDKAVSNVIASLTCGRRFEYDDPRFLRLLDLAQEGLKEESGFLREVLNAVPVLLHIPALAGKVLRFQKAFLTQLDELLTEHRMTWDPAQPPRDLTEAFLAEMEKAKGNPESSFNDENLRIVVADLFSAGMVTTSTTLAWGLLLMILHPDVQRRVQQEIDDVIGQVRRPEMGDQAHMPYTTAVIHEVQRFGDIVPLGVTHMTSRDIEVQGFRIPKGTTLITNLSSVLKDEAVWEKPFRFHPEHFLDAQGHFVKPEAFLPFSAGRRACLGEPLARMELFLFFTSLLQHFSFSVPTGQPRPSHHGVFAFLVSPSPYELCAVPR
# Procedure, shortened: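 P450-Glo luminescent screen: recombinant CYP2D6 enzyme–proluciferin substrate mix preincubated with compound 10 min at room temperature, then NADPH regeneration added for 1 h at room temperature. Detection reagent added for 20 min; luciferin light read as relative luminescence units.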
# [19] = measured here: PEO1 parental Z-AUC
structure (smiles),measurement,setting,value
Cc1ccn(-c2cc(Cl)ccc2[C@@H](Oc2cc(-c3ccc(C[C@H](N)C(=O)O)cc3)nc(N)n2)C(F)(F)F)n1,Potency,[1],24.8 µM (active)
same,Potency,[2],20.8 µM (active)
same,activity,[3],-0.316%
same,"activity change, negative = inhibition",[4],0%
same,activity,[5],-31.2%
same,activity,[6],-1.43%
same,Potency,[7],inactive
same,Potency,[8],inactive
same,Potency,[9],inactive
Cc1cc(N=Nc2ccc(S(=O)(=O)Nc3ccccn3)cc2)c(N)cc1O,Potency,[7],inactive
same,Potency,[10],8.2 µM (active)
Cc1cc(CS(=O)(=O)c2ccccc2)cc(OCc2ccc(CN3CCC[C@@H]3CO)cc2)c1,Potency,[11],inactive
same,Potency,[12],inactive
same,Potency,[7],inactive
same,Z-AUC,[13],0.153 (inactive)
same,Z-AUC,[13]; [19],0.253
same,Z-AUC,[13]; measured here: PEO4 Z-AUC,0.0408
same,Potency,[10],20.6 µM (active)
CN(Cc1ccc(C(=O)O)cc1)c1ccc(OCc2c(-c3c(Cl)cccc3Cl)noc2C2CC2)nc1C(F)(F)F,Potency,[14],13.9 µM (active)
same,Potency,[1],2.21 µM (active)
same,Potency,[2],13.1 µM (active)
same,Potency,[15],10.7 µM (active)
same,activity,[3],-2.57%
same,"activity change, negative = inhibition",[4],-2.02%
same,activity,[5],-0.741%
same,activity,[6],0.284%
same,Potency,[7],inactive
same,Potency,[8],inactive
same,Potency,[9],inactive
CCCCc1nc(C)c(CC(=S)N(C)C)c(=O)n1Cc1ccc(-c2ccccc2-c2nn[nH]n2)cc1,Potency,[15],9.52 µM (active)
same,Potency,[8],inactive
CC(=O)N1CCN([C@H]2CCN(C(=O)N(C)[C@H](C)c3cc(C(F)(F)F)cc(C(F)(F)F)c3)[C@@H](c3ccc(F)cc3C)C2)CC1,Potency,[8],inactive
same,Potency,[9],inactive
Cn1c(NC[C@@H](N)Cc2ccccc2)nc(-c2ccncc2)c(-c2ccc3ccccc3c2)c1=O,Potency,[7],inactive
same,Z-AUC,[13],-0.2 (inactive)
same,Z-AUC,[13]; [19],0.768
same,Z-AUC,[13]; measured here: PEO4 Z-AUC,0.932
same,Potency,[8],inactive
same,Potency,[9],inactive
CC[C@H]1OC(=O)[C@H](C)[C@@H](O[C@H]2C[C@@](C)(OC)[C@@H](O)[C@H](C)O2)[C@H](C)[C@@H](O[C@@H]2O[C@H](C)C[C@H](N(C)C)[C@H]2O)[C@](C)(O)C[C@@H](C)/C(=N/OCOCCOC)[C@H](C)[C@@H](O)[C@]1(C)O,Potency,[16],inactive
same,Potency,[7],inactive
same,Potency,[8],inactive
same,Potency,[9],inactive
CN[C@@H]1[C@@H](O)[C@@H](O[C@@H]2[C@@H](O)[C@H](O[C@H]3O[C@@H]([C@@H](C)NC)CC[C@H]3N)[C@@H](N)C[C@H]2N)OC[C@]1(C)O,Potency,[7],inactive
same,Potency,[8],inactive
same,Potency,[9],inactive
Fc1ccccc1CNCc1ccc(-c2ccnc3[nH]ccc23)cc1,Potency,[16],11.6 µM (active)
same,Potency,[15],inactive
same,Potency,[12],inactive
same,Potency,[7],inactive
same,Potency,[8],inactive
same,Potency,[9],inactive
CNCCN(C)Cc1cn[nH]c1-c1ccc(OC2CC(OCCC3CCOCC3)C2)cc1 (stereo unspecified),Potency,[11],inactive
same,activity,[3],0.741%
same,"activity change, negative = inhibition",[4],7.78%
same,activity,[5],-3.1%
same,activity,[6],-1.61%
same,max response,[10],-20% (inactive)
CCCCc1nc(Cl)c(CO)n1Cc1ccc(-c2ccccc2-c2nnn[nH]2)cc1,Potency,[8],inactive
same,Potency,[9],inactive
CC1(C)SC2C(NC(=O)[C@H](NC(=O)N3CCNC3=O)c3ccccc3)C(=O)N2C1C(=O)O (stereo partly specified),Potency,[8],inactive
COCCNCc1ccc(-c2cc3nccc(Oc4ccc(NC(=S)NC(=O)Cc5ccc(F)cc5)cc4F)c3s2)nc1,Potency,[16],16.4 µM (active)
same,Potency,[11],8.29 µM (active)
same,Potency,[7],inactive
same,Z-AUC,[13],0.225 (inactive)
same,Z-AUC,[13]; [19],-0.316
same,Z-AUC,[13]; measured here: PEO4 Z-AUC,0.00247
same,Potency,[10],6.51 µM (active)
same,Potency,[17]; HiBiT,12.5 µM (active)
same,Potency,[17]; Viability,11.1 µM (active)
COc1c(N2CC3CCCNC3C2)c(F)cc2c(=O)c(C(=O)O)cn(C3CC3)c12 (stereo unspecified),Potency,[8],inactive
same,Potency,[9],inactive
Nc1ccc(N)c([N+](=O)[O-])c1,Potency,[8],inactive
same,Potency,[9],inactive
c1ccc(-c2cnc(Nc3ccc(OCCN4CCCC4)cc3)s2)cc1,Potency,[16],16.4 µM (active)
same,Potency,[18],10.7 µM (active)
same,Potency,[7],inactive
same,Potency,[8],inactive
same,Potency,[9],35.5 µM (active)
CC1(CO)CCCC2(C)C1C(OC(=O)c1ccccc1)C=C1C(=O)OCC12O (stereo unspecified),Potency,[7],inactive
same,Potency,[10],12.8 µM (active)
CC1(C)SC2C(NC(=O)[C@H](C(=O)O)c3ccsc3)C(=O)N2C1C(=O)O (stereo partly specified),Potency,[7],inactive
same,Potency,[8],inactive
CCNC(=O)[C@@H]1CCCN1C(=O)[C@H](CCCN=C(N)N)NC(=O)[C@H](CC(C)C)NC(=O)[C@@H](CC(C)C)NC(=O)[C@H](Cc1ccc(O)cc1)NC(=O)[C@H](CO)NC(=O)[C@H](Cc1c[nH]c2ccccc12)NC(=O)[C@H](Cc1cnc[nH]1)NC(=O)[C@@H]1CCC(=O)N1,Potency,[8],inactive
same,Potency,[9],inactive
C[C@@H](CN1CCC(n2c(=O)[nH]c3cc(Cl)ccc32)CC1)NC(=O)c1ccc2ccccc2c1,Potency,[16],18.4 µM (active)
same,Potency,[15],0.239 µM (active)
same,Potency,[7],inactive
same,Potency,[9],inactive
O=C(CC1NCCC[C@H]1O)Cn1cnc2cc(Br)c(Cl)cc2c1=O (stereo partly specified),Potency,[7],inactive
same,Potency,[9],inactive
